# DAX1 inh-1 – inhibitors of human orphan nuclear receptor DAX1 (NR0B1) | inhibition, % at 6.75 µM | P51843 | hit rate 0.99% among 340,000 | HEK293 Gal4-DAX1 luciferase reporter, luminescence | AID 504766;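 active means inhibition above the mean over all tested compounds plus 3 SD, cut at about 4.2% in these data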;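 further: inhibition shows as a rise in luminescence from relieved DAX1 repression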
# Target sequence (P51843 207-470 limits assumed): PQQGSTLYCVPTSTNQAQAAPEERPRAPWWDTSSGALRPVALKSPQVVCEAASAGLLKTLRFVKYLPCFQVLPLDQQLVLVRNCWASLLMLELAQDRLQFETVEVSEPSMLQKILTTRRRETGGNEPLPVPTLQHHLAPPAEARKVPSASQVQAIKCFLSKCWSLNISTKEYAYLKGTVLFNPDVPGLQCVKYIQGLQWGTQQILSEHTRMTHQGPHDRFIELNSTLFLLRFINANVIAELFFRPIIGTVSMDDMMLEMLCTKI
# ssDAF12 agonist – S. stercoralis DAF-12 activation, primary screen | HEK293 ssDAF-12/GRIP1 lit1-tk-luc reporter, luminescence; % of 3 µM dafachronic acid response | activation, % at 6.8 µM | hit rate 1% among 370,000;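 active means activation above the mean over all tested compounds plus 3 SD, cut at about 0.9% in these data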
# hcDAF12 agonist – activators of H. contortus DAF-12 nuclear receptor | HEK293 hcDAF-12 lit1-tk-luc reporter, luminescence; 0% DMSO, 100% Δ7-dafachronic acid | activation, % at 6.8 µM | hit rate 1.4% among 370,000 | AID 652067;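 active means activation above the mean of all tested compounds plus 3 SD, cut at about 5.5% in these data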
# hgDAF12 agonist – activates the H. glycines DAF-12 receptor ligand-binding domain; hit rate 1.8% among 370,000; HEK293 GAL4-hgDAF12 UAS-luciferase reporter, agonist luminescence; normalized to butyrate control; activation, % at 6.8 µM;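 active means activation above a cutoff set at the mean of all screened compounds plus 3 SD, cut at about 10% in these data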
# DAX1 inh-2 – inhibitors of DAX1 repression of SF-1 activated StAR promoter; AID 652010; hit rate 1.1% among 370,000; inhibition, % at 6.8 µM; HEK293T StAR-luciferase reporter, SF-1/DAX-1 repression relief;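 active means inhibition above the mean over all tested compounds plus 3 SD, cut at about 3.6% in these data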;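 further: higher inhibition means more luminescence from relief of DAX-1 repression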
# DAX1 conf – NR0B1 (human) inhibition, confirmation. inhibition, % at 6.8 µM. hit rate 87% among 2,400. AID 652134. HEK293T StAR-promoter luciferase reporter, SF-1/DAX-1 repression. shares compounds with DAX1 inh-2;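 active means inhibition above the average of every tested compound plus 3 SD, cut at about 3.8% in these data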;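 further: active compounds raise luminescence by relieving repression of the StAR reporter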
# SF1 mutant ctr – nonselective inhibitor or artifact in SF-1 mutant DAX1 counter-screen; shares compounds with DAX1 inh-2; HEK293 StAR-luciferase, SF-1 AF2 mutant, luminescence; inhibition, % at 6.8 µM; hit rate 78% among 2,400; AID 652136;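 active means inhibition above the mean of all tested compounds plus 3 SD, cut at about 3% in these data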
# A number is an active result; - = inactive; . = no result given. An excerpt weighted towards active compounds, which were near 4.1% of everything screened.
SMILES,DAX1 inh-1,ssDAF12 agonist,hcDAF12 agonist,hgDAF12 agonist,DAX1 inh-2,DAX1 conf,SF1 mutant ctr
Cc1ccc(NC(=S)N2CCCC(c3nc4ccccc4[nH]3)C2)cc1 (stereo unspecified),-,-,-,-,-,.,.
CCON1C(=O)C(C)(C)N(OCC)C(=O)C1(C)C,-,-,-,-,-,.,.
C/C(=N\NC(=O)c1ccn(C)n1)c1ccc(NC(=O)c2cccc(F)c2)cc1,-,-,-,-,8.4,-,-
O=C(CCc1nnc(Cc2c[nH]c3ccccc23)o1)NC1CCCC1,-,-,-,-,-,.,.
CN(CCO)c1cccc2c1S(=O)(=O)N(Cc1cn(Cc3cccc(F)c3)nn1)Cc1ccccc1O2,.,-,-,-,-,.,.
CCOC(=O)c1cnc2c(-c3ccccc3)cnn2c1N,-,-,-,12.0,5.6,16.7,11.8
CC(C)(C)n1nc(C2CC2)c(Br)c1NC(=O)c1ccc(Cl)cc1,.,-,-,-,-,.,.
COC(=O)C[C@@H]1OC[C@H](Cc2ccccc2)N1S(=O)(=O)c1ccc(C)cc1,.,-,-,-,-,.,.
COC(=O)[C@]12C[C@H](CC(=O)N3CCN(C(=O)C4CC4)CC3)C(=O)N(CCc3ccc(OC)c(OC)c3)C1=C[C@H](COCc1ccccc1)O[C@@H]2C,.,-,-,-,-,.,.
Cc1ccccc1N1CCN(C2=Nc3ccccc3Sc3ccccc32)CC1,.,-,-,-,-,.,.
C/C(=N\NC(=O)c1ccc(O)cc1)c1ccc(NC(=O)Cc2ccccc2)cc1,-,-,-,12,5.5,-,-
CCNC(=O)N1CCN(c2ccc(N3CCN(C(=O)NCC)[C@@H](C)C3)c(C)c2)[C@@H](C)C1,.,-,-,-,-,.,.
Cc1ccc2[nH]c(C(=O)Nc3ccc(F)cc3)cc2c1,-,-,-,-,-,.,.
Cc1ccc(S(=O)(=O)N(C)CC(=O)Nc2cc(C)ccn2)cc1,-,-,-,10,4.6,6.8,5.2
Cc1ccccc1NC(=S)NNC(=O)c1ccoc1C,-,-,-,-,-,.,.
Cc1ccc(NC(=O)N2CCCCCC2)cc1C,-,-,-,-,5.9,8.1,5.4
O=C1O[C@@H](c2ccccc2)C[C@@H](O)C(=O)CCc2ccccc21,.,-,-,-,-,.,.
CC(=O)Nc1cccc(-c2csc(Nc3ccccn3)n2)c1,-,-,-,-,4.5,12,6.0
COc1c(OC(C)=O)ccc(/C=C/c2ccc3ccccc3n2)c1[N+](=O)[O-],-,-,-,-,5.1,12,6.2
O=C(Cc1c[nH]c2ccccc12)Nc1ccc(Nc2cccnc2)c(-c2ccc(Cl)c(Cl)c2)c1,.,-,-,-,-,.,.
O=C(OCCN1CCN(C2CN(Cc3cn(Cc4ccc([N+](=O)[O-])cc4)nn3)S(=O)(=O)C2)CC1)c1cc2ccccc2o1 (stereo unspecified),.,-,-,-,-,.,.
Cc1ccc2c(NCc3ccco3)nc(NC(C)C)nc2c1,.,-,-,-,-,.,.
N/C(=N\OC(=O)c1cccc(C(F)(F)F)c1)c1cnccn1,-,-,-,11.0,5.2,7.3,5.9
O=C(Nc1ccc(Cl)cn1)c1ccc2nccnc2c1,-,1.6,-,-,6.4,4.5,-
COc1ccc(-c2cc(=O)c3c(C)cc(O)cc3o2)cc1,-,1.8,6.5,12,5.6,13,4.6
SMILES,DAX1 inh-1,ssDAF12 agonist,hcDAF12 agonist,hgDAF12 agonist,DAX1 inh-2,DAX1 conf,SF1 mutant ctr
O=C(c1ccccc1)c1ccc2c(c1)OCCOCCOCCO2,-,-,-,-,-,.,.
Cc1cc(Cl)c2oc(C(=O)N(C)C3CCOC3)c(C)c2c1 (stereo unspecified),-,-,-,-,6.6,7.5,-
Cc1ccc(C)c(Cn2nnc(C(=O)Nc3ccc4c(c3)OCCO4)c2N)c1,-,-,-,-,4.6,-,3.6
Nc1c(Cl)ncnc1N/N=C/c1ccnc2ccccc12,-,-,-,-,-,.,.
CCOC(=O)c1ccccc1NC(=O)c1ccc2nc[nH]c2c1,-,-,-,-,-,.,.
Nc1ccc(S(=O)(=O)Nc2cnc3c(Cl)cccc3n2)cc1,-,-,-,-,5.7,5.2,-
O=C(Nc1ccc(F)c(Cl)c1)N1CCCCCC1,-,-,-,-,4.7,5.2,5.8
CCC(C)c1ccc2oc(-c3ccc(NC(=O)c4ncn[nH]4)cc3)nc2c1 (stereo unspecified),-,-,-,-,-,.,.
Cc1ccc(C)c(N2N=C(C(=O)Nc3ccc(N4CCOCC4)cc3)CCC2=O)c1,-,-,-,-,-,.,.
CCc1ccc(OCC(=O)O/N=C(\N)c2ccncc2)c(Br)c1,-,-,-,12,7.6,7.0,4.8
CCOc1ccc(-c2cn3ccccc3n2)cc1,-,-,5.8,-,9.9,14,4.4
Clc1ccc2nc(-c3ccco3)c(Cc3ccsc3)n2c1,.,-,-,-,-,.,.
c1coc(-c2cc3nc(NCc4ccc5c(c4)OCO5)ccn3n2)c1,.,-,-,-,-,.,.
O=C(COC(=O)c1ccc(O)cc1O)c1ccc(Cl)cc1,-,-,-,-,5.8,5.4,-
CC1(C)OC(=O)C(=CNC(=O)c2c(F)cccc2F)C(=O)O1,-,-,-,-,-,.,.
Cc1cs/c(=N/C(=S)Nc2ccccc2)n1C,-,0.9,-,12.8,5.6,12.2,5.8
Cc1ccc(SCCNC(=O)c2ccccc2F)cc1,-,-,-,-,-,.,.
O=C1NC(=S)SC1=C1CCCC1,-,-,-,-,-,.,.
COc1ccc(C(=O)COC(=O)c2cccc(-n3cnnn3)c2)c(OC)c1,-,-,-,-,4.6,7.8,4.4
O=C(Nc1ccccn1)c1ccc(Cl)s1,-,-,-,12,5.2,7.0,6.2
Cc1ccc(CN2CCCCC(NC(=O)Nc3cccc(F)c3)C2=O)cc1 (stereo unspecified),.,-,-,-,-,.,.
OC1=C(O)c2nc3cc(F)ccc3nc21,.,-,-,-,-,.,.
